{"source": "PubChem BioAssay (NCI)", "note": "This is part of a sample that, as a whole, favours compounds with a hit. Of some 83,000 tested, about 20% had one in any assay.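 Negative percent growth values reflect cell death: -40 means 40% of the cells present at the start died, and -100 means all died.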 Unmarked numbers belong to inactive results. Calls of active or inactive are those of the source. The calls were made as follows: active = growth percent below 10; inactive = the rest.", "data": [{"tested_on": "DU-145 prostate", "experiment": "NCI-60 one-dose screen, 48 h (100 = growth as untreated, 0 = no growth, -100 = all killed)", "details": "10 µM unless noted", "values": [{"smiles": "O=C1/C(=C/c2ccc(O)cc2)COc2ccc(-c3ccccc3)cc21", "growth": "59.7%"}, {"smiles": "CC(=O)N1N=C(c2cccc(Nc3ccncc3)c2)CC1c1ccc2c(c1)OCO2", "note": "(stereo not drawn)", "growth": "104%"}, {"smiles": "Clc1nc(Cl)c2ncn(CCOCCn3cnc4c(Cl)nc(Cl)nc43)c2n1", "growth": "-99.1% (active)"}, {"smiles": "COc1ccc(/C=C2\\COc3ccc(-c4ccccc4)cc3C2=O)cc1O", "growth": "-2.34% (active)"}, {"smiles": "Cc1c2c(cc[n+]1Cc1ccccc1)c1ccc(OCC3CCCCC3)cc1n2CC1CCCCC1", "growth": "-100% (active)"}, {"smiles": "CC[N+](CC)(CCCC(C)[N+]1(Cc2ccccc2)C(C)=CC=C1C)Cc1ccccc1", "note": "(stereo not drawn)", "growth": "101%"}, {"smiles": "CN1C(=O)N(C)[C@H]2NC(NN)=N[C@H]21", "growth": "114%"}, {"smiles": "O=C(Nc1cccc(Cl)c1)Oc1c(Br)c(Br)c(Br)c(Br)c1Br", "growth": "105%"}, {"smiles": "NC(=O)c1ncn(C2OC(CO)C(O)C2O)n1", "note": "(stereo not drawn)", "growth": "85.1%"}, {"smiles": "COc1cc(/C=C/C(=O)c2c(C)oc3nc[nH]c(=O)c23)ccc1O", "growth": "116%"}, {"smiles": "COc1cc(NCCCN(CC(C)C)CC(C)C)c2ncccc2c1", "growth": "106%"}, {"smiles": "O=[N+]([O-])c1cccc(-c2nc(-c3ccc(Cl)cc3Cl)cn2-c2ccccc2)c1", "growth": "-80.1% (active)"}, {"smiles": "O=C(N/N=C/c1ccc(F)cc1)c1ccccc1Nc1cccc(C(F)(F)F)c1", "growth": "96.8%"}, {"smiles": "COc1ccc(Cn2nc(-c3cc(OC)c(OC)c(OC)c3)c3c2CCc2cnoc2-3)cc1OC", "growth": "76.1%"}, {"smiles": "Fc1ccc(C2CC(c3cccc(Nc4ccncc4)c3)=NN2c2ccccc2)cc1", "note": "(stereo not drawn)", "growth": "44.1%"}, {"smiles": "CCn1cc(C2NC(=O)c3ccccc3N2)c2cccc(C)c21", "note": "(stereo not drawn)", "growth": "12.2%"}, {"smiles": "Cc1nc2sc(C(=O)Nc3ccccc3)c(N)c2cc1C(=O)c1ccc(C(F)(F)F)cc1", "growth": "106%"}, {"smiles": "CC(=O)c1c(C)[nH]c(-c2nc3ccc(N4CCN(C)CC4)cc3[nH]2)c1-c1ccccc1", "growth": "59.7%"}, {"smiles": "CCC1(CC)NC(=O)c2c(c3ccc(Cl)c(Cl)c3n2C)C1C#N", "note": "(stereo not drawn)", "growth": "123%"}, {"smiles": "O=C(Nc1ccc(F)cc1)c1c(NC(=O)C(F)(F)F)sc2c1CCCCC2", "growth": "16.9%"}, {"smiles": "O=C(NCCN1CCOCC1)OCc1nc2nc(Cl)nc(N3CCOCC3)c2[nH]1", "growth": "8.23% (active)"}, {"smiles": "CC(C)[N+](C)(CCOC(COc1ccccc1)COc1ccccc1)C(C)C", "growth": "106%"}, {"smiles": "COc1ccc(C(=O)c2cc3c(N)c(C(=O)Nc4cccc(Cl)c4C)sc3nc2C)cc1", "growth": "9.62% (active)"}, {"smiles": "COc1ccccc1/C=C1\\Oc2cc(OCCCN3CCCC3)ccc2C1=O", "growth": "98%"}, {"smiles": "CCc1nc(C)cn1C(=O)OCc1nc2nc(Cl)nc(N3CCOCC3)c2[nH]1", "growth": "-37.3% (active)"}, {"smiles": "CN1CCN(c2cc(F)c(NC3=C(Cl)C(=O)c4ncccc4C3=O)c(F)c2)CC1", "growth": "-67.6% (active)"}, {"smiles": "COc1ccc(Cl)cc1NC(=O)c1c(NC(=O)C(F)(F)C(F)(F)F)sc2c1CCCCC2", "growth": "19.3%"}, {"smiles": "COc1ccccc1/C=C1\\COc2ccc(-c3ccccc3)cc2C1=O", "growth": "7.94% (active)"}, {"smiles": "O=C(O)CCCCCCCCCCCCCCC(=O)O", "growth": "106%"}, {"smiles": "NC(=O)C1(N2CCCCC2)CCN(CCCC(=O)c2ccc(F)cc2)CC1", "growth": "5.34% (active)"}, {"smiles": "CCN1C(=O)/C(=c2\\sc3n(c2=O)NC2C(N=3)N(CC)C(=O)N2CC)c2ccccc21", "note": "(stereo not drawn)", "growth": "17.8%"}, {"smiles": "CCCCCCCCCCCCCCCC(=O)OC[C@@]1(O)C[C@@]23CC[C@@H]4C(C)(C)[C@H](O)CC[C@@]4(C)[C@@H]2CC[C@H]1C3", "growth": "108%"}, {"smiles": "CCOC(=O)c1ccc(Nc2ccnc(SCC(=O)c3ccc(C#N)cc3)n2)cc1", "growth": "79.4%"}, {"smiles": "O=S(=O)(c1cccc(NC2=Nc3cccc4cccc2c34)c1)N1CCCC1", "growth": "90.4%"}, {"smiles": "COc1ccccc1N1CCN(C(=O)c2ccc3nc(NC(=O)c4ccc(NCCc5ccccc5)c([N+](=O)[O-])c4)sc3c2)CC1", "growth": "68.7%"}, {"smiles": "CCN(CC)CCOC(COc1cc(C)cc(C)c1)COc1cc(C)cc(C)c1", "growth": "48.1%"}, {"smiles": "COc1ccc(Nn2c(SCC(=O)Nc3nc(-c4ccc(Cl)cc4)cs3)nc(C)c2C)cc1", "growth": "79.6%"}, {"smiles": "CC1=CC2(C)/C=C(C)/C=C\\CC(O)/C=C3/C=CC(=C4C(=O)OC2(CC1C)C4=O)OC3", "note": "(stereo not drawn)", "growth": "-85.4% (active)"}]}]}
